# Results filed as inconclusive are left out. Activity calls are given as the source filed them. Calls follow the shape of the dose curve; as a rule, active = well fitted cell-killing curve with a large enough effect; inconclusive = small, poorly fitted or top-dose-only effect, or effect the other way; inactive = no such curve, though single readings can be large or run the other way.
# Experiment: Quantitative High-Throughput drug screen in 47 multiple myeloma cell lines against the NCATS MIPE library collection: MM1R_ATCC cell viability assay (AID 1918981); also: nearly all actives have a fitted effect of over 35% in size
# Settings: MM1R multiple myeloma cells, CellTiter-Glo viability, 48 h; series mostly up to 45.8 µM
# From the text: PI: Beverly A. Mock Ph.D.
# Laboratory of Cancer Biology and Genetics,
# Center for Cancer Research, National Cancer Institute,
# National Institute of Health, Bethesda, Maryland
# Drug resistance and disease progression are common in multiple myeloma (MM) patients, underscoring the need for new therapeutic combinations. […] We hypothesized that effective combinations would reduce MYC expression and enhance p16 activity. […] These preclinical data identify potentially useful drug combinations for evaluation in drug-resistant MM and reveal potential mechanisms of combined drug sensitivity.
# Described herein is the primary MIPE qHTS used to cherrypick compounds. Validated compounds were then further tested for potential synergistic activiy.
# [1] Peat TJ, Gaikwad SM, Dubois W, Gyabaah-Kessie N, Zhang S, Gorjifard S, Phyo Z, Andres M, Hughitt VK, Simpson RM, Miller MA, Girvin AT, Taylor A, Williams D, D'Antonio N, Zhang Y, Rajagopalan A, Flietner E, Wilson K, Zhang X, Shinn P, Klumpp-Thomas C, McKnight C, Itkin Z, Chen L, Kazandijian D, Zhang J, Michalowski AM, Simmons JK, Keats J, Thomas CJ, Mock BA. Drug combinations identified by high-throughput screening promote cell cycle transition and upregulate Smad pathways in myeloma. Cancer Lett. 2023 Aug 1;568:216284. doi: 10.1016/j.canlet.2023.216284. Epub 2023 Jun 24. PMID: 37356470; PMCID: PMC10408729.
# SEQUENCE No. (e.g., 1, 2, 3, etc.); […] (e.g., Cells, Incubation, Reagent, etc.); VALUE and DESCRIPTION.
# 1; Cells; 5 uL; white, solid bottom 1536-well Greiner assay plate.
# 2; Compounds; 23 nL; Kalypsis pin tool (Wako USA) equipped with a 1536-well pin head to transfer to the assay plates.
# 3; Incubation; 48 hours; 37C incubation.
# 4; Reagent;5uL; CellTiter Glo (Promega).
# 5; Detector; 425V; Luminescence; Viewlux PerkinElmer.
# NOTES (numbers refer to Sequence numbers above)
# 1. The cell-based screening methods employed in this study were like those previously published. Briefly, the corresponding myeloma cell lines were screened in 1,536-well plates with 500 cells, 5-uL per well for inhibition of cell viability (assessed by measuring ATP levels with CellTiterGlo).
# 2. NCATS MIPE 4.0 library of approved and investigational drugs were added using the Kalypsis pin tool. Wells treated with DMSO only for 100% viability and media only for 0% viability were used as controls.
# 3. The assay plates were covered and incubated for 48 hours in a 37C, 5% CO2 incubator with controlled humidity.
# 4. After 48 hours, CellTilter-GloTM luminescent substrate mix (Promega) reagent was added to the assay plate and plates we incubated for 5 min at room temperature.
# 5. Signal was measured as median relative luminescence units on a ViewLux (PerkinElmer) multiplate reader.
# [1] Heske CM, Davis MI, Baumgart JT, Wilson K, Gormally MV, Chen L, Zhang X, Ceribelli M, Duveau DY, Guha R, Ferrer M, Arnaldez FI, Ji J, Tran HL, Zhang Y, Mendoza A, Helman LJ, Thomas CJ. Matrix Screen Identifies Synergistic Combination of PARP Inhibitors and Nicotinamide Phosphoribosyltransferase (NAMPT) Inhibitors in Ewing Sarcoma. Clin Cancer Res. 2017 Dec 1;23(23):7301-7311. doi: 10.1158/1078-0432.CCR-17-1121. Epub 2017 Sep 12. PMID: 28899971; PMCID: PMC6636827.
# Potency is read from the fitted curve at half-maximal effect.
row,Structure (SMILES),Potency
1,C#C[C@]1(O)CC[C@@H]2[C@@H]3CCc4cc(O)ccc4[C@H]3CC[C@@]21C,20.9 µM (active)
2,Cn1cnc(=N)c2[nH]cnc21,0.0935 µM (active)
3,CC(C)C[C@H](NC(=O)[C@@H](NC(=O)c1cccc(-c2ccccc2)n1)[C@@H](C)O)B(O)O,0.0132 µM (active)
4,COc1cc(N2CCC(C(N)=O)CC2)ccc1Nc1nc(N)c(Cl)c(Nc2ccccc2S(=O)(=O)C(C)C)n1,1.18 µM (active)
5,CC(C)(C)c1nc2c3cc[nH]c(=O)c3c3cc(F)ccc3c2[nH]1,2.64 µM (active)
6,O=C(NNC(=O)c1ccc(CNS(=O)(=O)c2ccc(F)c(Cl)c2)cc1)c1ccccc1,inactive
7,COc1ccc(C=Cc2cc(OC)c(OC)c(OC)c2)cc1NC(=O)[C@H](N)CO,0.0148 µM (active)
8,CCn1c(=O)c2c(nc(C=Cc3ccc(OC)c(OC)c3)n2C)n(CC)c1=O,inactive
9,CCCCCCCN(CC)CCCC(O)c1ccc(NS(C)(=O)=O)cc1 (stereo not given),inactive
10,C[C@H](CCC(=O)O)[C@H]1CCC2C3C[C@H](O)[C@@H]4C[C@H](O)CC[C@]4(C)C3CC[C@@]21C (stereo not given in full),inactive
11,CC(=O)O[C@@]12CO[C@H]1C[C@H](O)[C@@]1(C)C(=O)[C@H](O)C3=C(C)[C@@H](OC(=O)C(O)[C@@H](NC(=O)OC(C)(C)C)c4ccccc4)C[C@@](O)([C@@H](OC(=O)c4ccccc4)[C@@H]21)C3(C)C (stereo not given in full),inactive
12,Cc1cc(C(=O)NOCCO)c(Nc2ccc(I)cc2F)n(C)c1=O,inactive
13,CC(C=CC1=C(C)CCCC1(C)C)=CC=CC(C)=CC(=O)Nc1ccc(O)cc1,17.1 µM (active)
14,Nc1nc(=O)n([C@H]2C[C@H](O)[C@@H](CO)O2)cc1F,inactive
15,Cc1cnc(NC(=O)Nc2cc(Br)c(C)cc2OC[C@@H]2CNCCO2)cn1,0.743 µM (active)
16,COc1ccc2c(c1OC)C(=O)OC2[C@H]1c2c(cc3c(c2OC)OCO3)CCN1C (stereo not given in full),0.418 µM (active)
17,CC[C@]12C=CCN3CC[C@@]4(c5cc([C@@]6(C(=O)OC)C[C@H]7C[C@@H](C(C)(F)F)CN(Cc8c6[nH]c6ccccc86)C7)c(OC)cc5N(C)[C@H]4[C@@](O)(C(=O)OC)[C@H]1OC(C)=O)[C@@H]32,0.469 µM (active)
18,CN1[C@H]2CC(OC(=O)[C@@H](CO)c3ccccc3)C[C@H]1[C@H]1O[C@H]12 (stereo not given in full),inactive
19,NC(=O)c1cccc(-c2cccc(OC(=O)NC3CCCCC3)c2)c1,inactive
20,Cc1cnn(C)c1C(=O)Nc1cc(Nc2ccc3c(C=Cc4ccccn4)n[nH]c3c2)ccc1F,26.4 µM (active)

row,Structure (SMILES),Potency
1,N#Cc1c(NC(=O)c2cccc3ccccc23)sc2c1CCCC2,0.743 µM (active)
2,CC(C=CC=C(C)C=CC1=C(C)CCCC1(C)C)=CC=CC=C(C)C=CC=C(C)C=CC1=C(C)CCCC1(C)C,16.6 µM (active)
3,COc1ccc([C@@H]2CNC(=O)C2)cc1OC1CCCC1,inactive
4,Cc1coc2c1C(=O)C(=O)c1c-2ccc2c(C)cccc12,20.9 µM (active)
5,O=C(C=CC#Cc1cccc(NS(=O)(=O)c2ccccc2)c1)NO,1.48 µM (active)
6,CC(=O)O[C@]1(C(C)=O)CC[C@H]2[C@@H]3C=C(C)C4=CC(=O)CC[C@]4(C)[C@@H]3CC[C@@]21C,11.8 µM (active)
7,CCOc1cc2c(c(F)c1OCC)C(=N)N(CC(=O)c1cc(N3CCOCC3)c(OC)c(C(C)(C)C)c1)C2,20.9 µM (active)
8,C[N+]1(C)[C@@H]2C[C@@H](OC(=O)C(O)(c3cccs3)c3cccs3)C[C@H]1[C@@H]1O[C@@H]12,inactive
9,Cc1[nH]c(C=C2C(=O)Nc3ccccc32)c(C)c1CCC(=O)O,0.526 µM (active)
10,COC(=O)[C@H](CCCN=C(N)N)NS(=O)(=O)c1ccc(C)cc1,inactive
11,O=S(=O)(O)CCSSCCS(=O)(=O)O,inactive
12,Nc1ccn(C2CO[C@H](CO)O2)c(=O)n1 (stereo not given in full),inactive
13,CS[C@H]1SC[C@@H]2C(=O)N(C)[C@H](C(C)C)C(=O)OC[C@H](NC(=O)c3cnc4ccccc4n3)C(=O)N[C@H](C)C(=O)N(C)[C@@H]1C(=O)N(C)[C@H](C(C)C)C(=O)OC[C@H](NC(=O)c1cnc3ccccc3n1)C(=O)N[C@H](C)C(=O)N2C,0.0019 µM (active)
14,C[C@H](NCc1ccc2c(c1)nc(NC(=O)c1ccc(-c3cn[nH]c3)s1)n2CCc1ccccc1)C(C)(C)C,1.66 µM (active)
15,C[C@@H](Oc1ccc2[nH]nc(C=Cc3cnn(CCO)c3)c2c1)c1c(Cl)cncc1Cl,2.64 µM (active)
16,C=CC(=O)Nc1cccc(Nc2nc(NC3CCC(N(C)C)CC3)nc3c2ncn3C(C)C)c1 (stereo not given),0.187 µM (active)
17,CCCCC(=O)O[C@]1(C(=O)CO)[C@@H](C)C[C@H]2[C@@H]3CCC4=CC(=O)C=C[C@]4(C)[C@@]3(F)[C@@H](O)C[C@@]21C,inactive
18,FC(F)c1nc2ccccc2n1-c1nc(N2CCOCC2)nc(N2CCOCC2)n1,0.743 µM (active)
19,Cc1ccccc1C(=O)Nc1ccc(C(=O)N2CCCC(O)c3cc(Cl)ccc32)c(C)c1 (stereo not given),inactive
20,CNC(=O)Nc1ccc(-c2nc(N3CC4CCC(C3)O4)c3cnn(C4CCC5(CC4)OCCO5)c3n2)cc1,0.0418 µM (active)

# Reference: PubChem BioAssay (NCATS)
